The list is not random: actives were taken first. Their share in the collection is about 7.9%.
FMDV antiviral: antivirals against foot and mouth disease virus. FMDV antiviral cell-based qHTS. Potency, µM (titrated, usually from 57.9 µM), without a hit: at the highest dose activity change, negative = inhibition, usual class: inhibitors. 1.2% of 410,000 active. AID 1159524; calls by dose curve; tested in HEK293T cells; further: read-out not given here; potency means the concentration at half of the fitted maximal effect; nearly all actives have a fitted effect of over 45% in size
HCMV antiviral: inhibitors of human cytomegalovirus. HFF cells, HCMV-luciferase reporter, 72 h; active compounds read low. activity change, negative = inhibition, % at 57.5 µM. 4.5% of 410,000 active. AID 1259415; in the data active means activity change below about -60%; inconclusive means no clear call, values can overlap the other calls; inactive means above about -39%
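Two compound doses tested in HFFs infected with HCMV-luciferase, MOI 1 PFU/cell, 72 h at 37C. Lysate luminescence read with OneGlo; data normalized against buffer-only and 10uM Salinomycin inhibitor controls.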
Marburg entry inh: blocks Marburg virus binding to or entry into cells; Marburg virus pseudotyped entry inhibition, cell reporter; Potency, µM (series often up to 37.8 µM), inactives show at the highest dose activity change, negative = inhibition, hits mostly inhibitors; 1.8% of 300,000 active; calls by dose curve; tested in HEK293 cells; further: potency means the concentration at half of the fitted maximal effect
HCV inhibitor: inhibitors of hepatitis C virus infection | 3.4% of 340,000 active | Huh7.5.1 HCVcc-Cre infection, luciferase reporter, 44 h | AID 651820 | Potency, µM (series often up to 41.8 µM), inactives show top-dose activity change, negative = inhibition, actives largely listed as inhibitors; active means well fitted inhibition curve with a large enough effect; inconclusive means small, poorly fitted or top-dose-only effect, or another doubt; inactive means no such curve, though single readings can be large or run the other way; further: potency means the concentration at half of the fitted maximal effect
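Seed cells (1,000/well) for 4 h; treat with compound and infect with HCVcc-Cre, moi about 0.5. Incubate 44 h, then detect luciferase activity.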
LASV entry inh: blocks Lassa virus binding to or entry into cells; Potency, µM (top dose mostly 37.9 µM), inactives show top-dose activity change, negative = inhibition, usual class: inhibitors; AID 540256; Lassa virus pseudotype entry inhibition, cell reporter; 1.2% of 300,000 active; calls by dose curve; tested in HEK293 cells; further: potency means the concentration at half of the fitted maximal effect; nearly all actives have a fitted effect of over 50% in size
Active calls of the source: *; ! = not active in a repeat; [ ] = dose if it differs, or a comment. On the % scale 0 is the no-effect control and ±100 the full control effect.

How did Cc1ccc(/C=N/NC(=O)c2c(-c3ccccc3)noc2C)c(O)c1 do in these assays?
HCMV antiviral: -110*

How did CN(C)CC[C@@H](c1ccc(Cl)cc1)c1ccccn1 do in these assays?
FMDV antiviral: -22%; HCMV antiviral: inconclusive; Marburg entry inh: 5.6µM*!; HCV inhibitor: inconclusive; LASV entry inh: 1%

Results for CC(C)(C)Cc1c(-c2ccc(Cl)cc2)nc2ccc(Br)cn12 ?
FMDV antiviral: -1%; HCMV antiviral: -16

Results for Cn1c(SCC2CCCO2)nnc1C1CCN(Cc2ccccc2O)CC1 (centres undefined) ?
FMDV antiviral: -16%

What do the screens show for `Cc1ccc(NC(=O)Nc2nnc(SCC(=O)N(C(C)C)C(C)C)s2)cc1`?
FMDV antiviral: 0%; HCMV antiviral: -80*; LASV entry inh: -8%[46.1 µM]

Results for C=C(C)C(=O)/C=C/c1ccc(Br)cc1 ?
Marburg entry inh: 6%[14.2 µM]

How did COC(=O)CCCCCN1C(=O)NC(C2CC2)C(C(=O)OCc2ccccc2)=C1C (centres undefined) do in these assays?
FMDV antiviral: -3%; HCMV antiviral: -9; HCV inhibitor: -1%

Results for Cc1nc(N=C(N)N)nc2ccccc12 ?
FMDV antiviral: inconclusive; HCMV antiviral: -81*; Marburg entry inh: inconclusive; HCV inhibitor: 14µM*; LASV entry inh: inconclusive

What do the screens show for `Cn1nnnc1SCCNCc1ccc(OCc2ccc(Cl)cc2)cc1`?
FMDV antiviral: -16%; HCMV antiviral: 2; Marburg entry inh: -8%[46.1 µM]; LASV entry inh: 7%[46.1 µM]

What do the screens show for `CCC[C@H]1[C@@H](NS(=O)(=O)c2ccc(Cl)cc2)CC[C@@]23CCCN2C(=O)CCC[C@@H]13`?
HCMV antiviral: -17

Results for Cc1cccc(-c2nc3c4ccccc4n(CC(=O)Nc4cccc(F)c4)c(=O)n3n2)c1 ?
FMDV antiviral: -8%; HCMV antiviral: 72; LASV entry inh: -13%[46.1 µM]

Results for COc1ccc(/C=C/C(=O)Nc2ccc(Cl)c(Cl)c2)cc1 ?
FMDV antiviral: 17%; HCMV antiviral: -3; LASV entry inh: 6%[46.1 µM]

How did CC(C)c1csc(CN2CCN(Cc3ccc(F)cc3)C(CCO)C2)n1 (centres undefined) do in these assays?
FMDV antiviral: -23%; HCMV antiviral: 4; Marburg entry inh: 4%[46.1 µM]; HCV inhibitor: inconclusive; LASV entry inh: 4%

What do the screens show for `COc1ccc(/C=C/C(=O)NC(=S)Nc2cc3oc4ccccc4c3cc2OC)cc1`?
FMDV antiviral: -3%; HCMV antiviral: -32; Marburg entry inh: -15%; HCV inhibitor: 8%; LASV entry inh: -12%

What do the screens show for `O=C(Nc1ccc(-c2nc3ccccc3[nH]2)cc1)c1ccco1`?
Marburg entry inh: -22%; HCV inhibitor: inconclusive; LASV entry inh: inconclusive

How did CN(C)S(=O)(=O)c1ccc(C(=O)Nc2cc(S(=O)(=O)Nc3ccccc3Cl)ccc2N2CCCCC2)cc1 do in these assays?
FMDV antiviral: 6%; HCMV antiviral: -27; Marburg entry inh: -11%; HCV inhibitor: inconclusive; LASV entry inh: 5.2µM*

How did Cc1nn(C(C)(C)C)c(C)c1/C=N/OC(=O)Nc1ccc(Cl)c(Cl)c1 do in these assays?
FMDV antiviral: 0.32µM*; HCMV antiviral: -61*; HCV inhibitor: -27%

How did Cc1ccc(S(=O)(=O)N(C)C)cc1-n1c(SCC(=O)Nc2ccc(F)cc2)nc2ccccc2c1=O do in these assays?
FMDV antiviral: -8%; HCMV antiviral: -19; Marburg entry inh: -3%; HCV inhibitor: inconclusive

How did Cc1cccc2nc(-c3cccnc3)c(Nc3ccccc3)n12 do in these assays?
FMDV antiviral: 32µM*; HCMV antiviral: -74*; Marburg entry inh: inconclusive; HCV inhibitor: -27%; LASV entry inh: inconclusive

What do the screens show for `O=C(CSc1n[nH]c(-c2ccccn2)n1)Nc1ccc(Cl)cc1`?
FMDV antiviral: -16%; HCMV antiviral: -96*; Marburg entry inh: inconclusive; HCV inhibitor: 5µM*; LASV entry inh: inconclusive

Results for COc1cc(CNCc2cc3ccc(F)cc3nc2N2CCOCC2)cc(OC)c1OC ?
FMDV antiviral: 0%

Bioassay records as filed in PubChem BioAssay.
